Data on seven sequences can be found in publication PMC7862700, “An all-to-all approach to the identification of sequence-specific readers for epigenetic DNA modifications on cytosine”.

What all share (test): DAPPL (digital affinity profiling via proximity ligation, sequencing); 10 mM Tris-HCl pH 7.5, 50 mM NaCl, 1 mM DTT, 4% glycerol, room temperature, 30 min; GST-TFs on glutathione beads, 16-mer random dsDNA library, 0.1% formaldehyde crosslink after washing; high values mean tight binding
What all share (settings): protein: recombinant; tags: N-terminal GST; dsDNA, one strand shown

In experiment [1] the target is T1, ERF (Homo sapiens, UniProt P50548 1-548).
T1 sequence: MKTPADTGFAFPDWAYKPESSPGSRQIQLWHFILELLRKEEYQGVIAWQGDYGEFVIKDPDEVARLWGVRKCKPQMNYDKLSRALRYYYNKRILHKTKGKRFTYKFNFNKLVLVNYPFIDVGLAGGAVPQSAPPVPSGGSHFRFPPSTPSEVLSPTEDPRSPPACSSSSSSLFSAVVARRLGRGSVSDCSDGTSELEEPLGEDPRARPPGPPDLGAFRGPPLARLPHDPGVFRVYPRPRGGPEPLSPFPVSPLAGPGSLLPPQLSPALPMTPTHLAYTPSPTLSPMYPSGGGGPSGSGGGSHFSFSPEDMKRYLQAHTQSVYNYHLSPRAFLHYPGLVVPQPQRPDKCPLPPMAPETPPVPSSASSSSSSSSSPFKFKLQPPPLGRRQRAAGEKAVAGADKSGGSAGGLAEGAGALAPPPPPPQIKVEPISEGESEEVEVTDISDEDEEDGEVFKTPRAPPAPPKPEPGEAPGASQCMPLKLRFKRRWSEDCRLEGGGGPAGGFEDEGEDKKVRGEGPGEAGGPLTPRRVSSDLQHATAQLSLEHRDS
In short, it runs like this: (§1)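 In yeast, human transcription factors were expressed with a GST fusion, then pulled down on glutathione beads and given DNA barcodes. Pooled with a tag-only sample, they were exposed to 200 nmole of a 16-mer random double-stranded DNA library (Tris/NaCl/DTT/glycerol buffer, room temperature, 30 min), washed, crosslinked with 0.1% formaldehyde, proximity-ligated using BsaI/T4 ligase for 1 h at 37 °C, PCR-amplified and read on an Illumina NextSeq500. Each hexamer's frequency of reads for a factor, divided by the matching frequency for the tag-only sample, gives the binding signal.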

Experiment [2] concerns the target T2, ETV3L (Homo sapiens, UniProt Q6ZN32 1-361).
T2 sequence: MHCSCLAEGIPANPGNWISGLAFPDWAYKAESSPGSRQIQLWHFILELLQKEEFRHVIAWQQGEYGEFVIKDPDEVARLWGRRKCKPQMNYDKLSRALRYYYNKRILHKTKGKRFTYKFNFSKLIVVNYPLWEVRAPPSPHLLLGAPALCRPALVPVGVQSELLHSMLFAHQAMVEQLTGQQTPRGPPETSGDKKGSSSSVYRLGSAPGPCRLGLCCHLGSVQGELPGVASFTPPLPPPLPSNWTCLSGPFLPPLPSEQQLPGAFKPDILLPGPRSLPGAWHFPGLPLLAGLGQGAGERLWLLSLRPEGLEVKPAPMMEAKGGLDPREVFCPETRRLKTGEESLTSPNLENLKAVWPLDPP
In short, it runs like this: as §1

In experiment [3] the target is T3, ETS2 (Homo sapiens, UniProt P15036 1-469).
T3 sequence: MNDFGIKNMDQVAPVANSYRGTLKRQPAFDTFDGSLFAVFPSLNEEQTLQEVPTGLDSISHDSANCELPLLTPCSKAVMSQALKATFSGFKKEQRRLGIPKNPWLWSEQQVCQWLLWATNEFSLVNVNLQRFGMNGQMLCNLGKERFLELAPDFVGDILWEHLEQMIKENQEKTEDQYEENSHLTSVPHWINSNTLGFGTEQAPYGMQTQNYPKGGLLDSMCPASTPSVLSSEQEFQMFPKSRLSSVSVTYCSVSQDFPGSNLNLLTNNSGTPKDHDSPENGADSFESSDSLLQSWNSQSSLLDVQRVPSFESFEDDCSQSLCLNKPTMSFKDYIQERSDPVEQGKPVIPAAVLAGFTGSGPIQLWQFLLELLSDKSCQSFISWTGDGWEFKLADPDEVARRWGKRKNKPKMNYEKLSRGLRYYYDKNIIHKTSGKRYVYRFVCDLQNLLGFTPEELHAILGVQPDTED
In short, it runs like this: as §1

For experiment [4], the target named is T4, SPDEF (Homo sapiens, UniProt O95238 1-335).
T4 sequence: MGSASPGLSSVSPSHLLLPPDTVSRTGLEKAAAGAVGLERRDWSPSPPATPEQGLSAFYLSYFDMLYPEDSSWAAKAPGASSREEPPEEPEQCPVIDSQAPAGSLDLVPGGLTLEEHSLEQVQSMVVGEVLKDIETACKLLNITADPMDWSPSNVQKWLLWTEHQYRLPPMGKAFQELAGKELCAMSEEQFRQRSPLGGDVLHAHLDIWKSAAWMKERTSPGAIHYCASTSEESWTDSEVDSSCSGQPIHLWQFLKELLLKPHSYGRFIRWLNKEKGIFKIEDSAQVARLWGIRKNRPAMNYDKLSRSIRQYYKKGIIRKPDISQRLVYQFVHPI
In short, it runs like this: as §1

In experiment [5] the target is T5, ETV7 (Homo sapiens, UniProt Q9Y603 1-341).
T5 sequence: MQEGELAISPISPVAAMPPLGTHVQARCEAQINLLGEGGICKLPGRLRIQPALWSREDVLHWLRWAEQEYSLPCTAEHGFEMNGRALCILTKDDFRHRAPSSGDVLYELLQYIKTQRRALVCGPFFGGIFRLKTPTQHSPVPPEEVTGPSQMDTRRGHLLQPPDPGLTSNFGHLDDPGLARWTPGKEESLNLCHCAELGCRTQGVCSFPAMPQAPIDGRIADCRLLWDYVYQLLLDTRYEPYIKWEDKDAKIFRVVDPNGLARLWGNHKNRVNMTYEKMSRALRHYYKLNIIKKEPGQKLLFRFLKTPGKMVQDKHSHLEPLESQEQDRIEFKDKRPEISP
Summed up: as §1

Experiment [6] deals with T6, ELF5 (Homo sapiens, UniProt Q9UKW6-2 1-255).
T6 sequence: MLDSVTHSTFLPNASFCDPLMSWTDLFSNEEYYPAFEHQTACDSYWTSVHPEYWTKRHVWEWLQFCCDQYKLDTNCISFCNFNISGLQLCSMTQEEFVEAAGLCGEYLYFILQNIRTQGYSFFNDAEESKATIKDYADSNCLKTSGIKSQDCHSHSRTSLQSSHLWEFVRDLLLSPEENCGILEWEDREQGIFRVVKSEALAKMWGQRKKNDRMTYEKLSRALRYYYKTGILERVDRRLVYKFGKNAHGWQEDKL
Summed up:
as §1

Experiment [7] deals with T7, ETV3 (Homo sapiens, UniProt P41162-2 1-143).
T7 sequence: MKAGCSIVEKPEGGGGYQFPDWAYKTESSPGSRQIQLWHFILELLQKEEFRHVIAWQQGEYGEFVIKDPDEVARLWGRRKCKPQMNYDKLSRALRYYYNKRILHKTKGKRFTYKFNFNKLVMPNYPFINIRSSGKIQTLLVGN
Summed up: as §1

Experiment [8] concerns the target ETV6 (Homo sapiens, UniProt P41212 1-452). Summed up: as §1

Sequence of ETV6 (P41212 whole entry): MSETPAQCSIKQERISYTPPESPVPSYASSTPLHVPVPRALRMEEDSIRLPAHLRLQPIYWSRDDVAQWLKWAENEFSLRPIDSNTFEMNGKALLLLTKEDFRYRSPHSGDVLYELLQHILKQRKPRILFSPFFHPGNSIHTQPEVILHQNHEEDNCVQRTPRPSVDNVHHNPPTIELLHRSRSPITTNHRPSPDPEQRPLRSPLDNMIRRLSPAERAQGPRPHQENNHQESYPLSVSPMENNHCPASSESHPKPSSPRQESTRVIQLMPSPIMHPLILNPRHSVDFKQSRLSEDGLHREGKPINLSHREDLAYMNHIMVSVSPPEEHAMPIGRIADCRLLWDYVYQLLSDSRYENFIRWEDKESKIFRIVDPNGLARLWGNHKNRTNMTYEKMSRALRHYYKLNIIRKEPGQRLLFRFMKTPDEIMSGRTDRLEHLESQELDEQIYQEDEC

For ATGTAT, the binding signal is 1.47 fold enrichment (6-mer frequency, TF over GST control) in experiment [1]; 1.48 fold enrichment (6-mer frequency, TF over GST control) in experiment [2]; 1.34 fold enrichment (6-mer frequency, TF over GST control) in experiment [3]; 1.65 fold enrichment (6-mer frequency, TF over GST control) in experiment [4]; 1.47 fold enrichment (6-mer frequency, TF over GST control) in experiment [5]; 1.31 fold enrichment (6-mer frequency, TF over GST control) in experiment [6]. Moreover, the binding signal is 1.42 fold enrichment (6-mer frequency, TF over GST control) in experiment [7] and 1.32 fold enrichment (6-mer frequency, TF over GST control) in experiment [8].

Consider GGAAGC, for which the binding signal was 1.43 fold enrichment (6-mer frequency, TF over GST control) in experiment [1]; 1.5 fold enrichment (6-mer frequency, TF over GST control) in experiment [2]; 1.6 fold enrichment (6-mer frequency, TF over GST control) in experiment [3]; 1.55 fold enrichment (6-mer frequency, TF over GST control) in experiment [4]; 1.62 fold enrichment (6-mer frequency, TF over GST control) in experiment [5]; 1.95 fold enrichment (6-mer frequency, TF over GST control) in experiment [6]. For the same sequence, the binding signal in experiment [7] is 1.69 fold enrichment (6-mer frequency, TF over GST control); in experiment [8] it was 1.92 fold enrichment (6-mer frequency, TF over GST control).

TGGTGT: the binding signal in experiment [1] is 1.19 fold enrichment (6-mer frequency, TF over GST control); in experiment [2] it was 1.25 fold enrichment (6-mer frequency, TF over GST control); in experiment [3], 1.32 fold enrichment (6-mer frequency, TF over GST control); in experiment [4] it was 1.23 fold enrichment (6-mer frequency, TF over GST control); in experiment [5], 1.08 fold enrichment (6-mer frequency, TF over GST control); in experiment [6], 1.14 fold enrichment (6-mer frequency, TF over GST control). In addition, the binding signal was 1.25 fold enrichment (6-mer frequency, TF over GST control) in experiment [7] and 1.31 fold enrichment (6-mer frequency, TF over GST control) in experiment [8].

In the case of CGATCC, the binding signal in experiment [1] was 1.33 fold enrichment (6-mer frequency, TF over GST control); in experiment [2] it was 1.18 fold enrichment (6-mer frequency, TF over GST control); in experiment [3], 1.2 fold enrichment (6-mer frequency, TF over GST control); in experiment [4], 1.4 fold enrichment (6-mer frequency, TF over GST control); in experiment [5], 1.1 fold enrichment (6-mer frequency, TF over GST control); in experiment [6], 1.2 fold enrichment (6-mer frequency, TF over GST control). Besides, the binding signal was 1.24 fold enrichment (6-mer frequency, TF over GST control) in experiment [7] and 1.23 fold enrichment (6-mer frequency, TF over GST control) in experiment [8].

With CACTCA, the binding signal in experiment [1] was 1.2 fold enrichment (6-mer frequency, TF over GST control); in experiment [2], 1.11 fold enrichment (6-mer frequency, TF over GST control); in experiment [3], 1.16 fold enrichment (6-mer frequency, TF over GST control); in experiment [4], 1.14 fold enrichment (6-mer frequency, TF over GST control); in experiment [5] it was 1.21 fold enrichment (6-mer frequency, TF over GST control); in experiment [6], 1.12 fold enrichment (6-mer frequency, TF over GST control). Besides, the binding signal in experiment [7] was 1.09 fold enrichment (6-mer frequency, TF over GST control); in experiment [8], 1.14 fold enrichment (6-mer frequency, TF over GST control).

For ACTTGT, the binding signal in experiment [1] is 1.28 fold enrichment (6-mer frequency, TF over GST control); in experiment [2], 1.23 fold enrichment (6-mer frequency, TF over GST control); in experiment [3] it was 1.36 fold enrichment (6-mer frequency, TF over GST control); in experiment [4], 1.22 fold enrichment (6-mer frequency, TF over GST control); in experiment [5], 1.2 fold enrichment (6-mer frequency, TF over GST control); in experiment [6], 1.28 fold enrichment (6-mer frequency, TF over GST control). Also, the binding signal is 1.36 fold enrichment (6-mer frequency, TF over GST control) in experiment [7] and 1.32 fold enrichment (6-mer frequency, TF over GST control) in experiment [8].

TTGTAC: the binding signal in experiment [1] is 1.31 fold enrichment (6-mer frequency, TF over GST control); in experiment [2] it was 1.41 fold enrichment (6-mer frequency, TF over GST control); in experiment [3], 1.34 fold enrichment (6-mer frequency, TF over GST control); in experiment [4], 1.54 fold enrichment (6-mer frequency, TF over GST control); in experiment [5] it was 1.33 fold enrichment (6-mer frequency, TF over GST control); in experiment [6] it was 1.23 fold enrichment (6-mer frequency, TF over GST control). The binding signal is 1.44 fold enrichment (6-mer frequency, TF over GST control) in experiment [7] and 1.48 fold enrichment (6-mer frequency, TF over GST control) in experiment [8].
